Measurements reported in PubChem BioAssay AID1159580 (chemical genetic matrix, 2015).
The campaign covered roughly 5,500 compounds. About 2,000 (36%) were called active. Not shown: some 18% with an inconclusive outcome. No stated cut-off is given here; in the data, active means normalized growth mostly below about 0.91 (no sharp cut-off); inconclusive means no clear call, values can overlap the other calls; inactive means mostly above about 0.92. This is one part of the list.

Test: chemical genetic growth profiling, strain panel (AID 1159580);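 further: tested at 20 µM; growth read once vehicle control cultures reached saturation at 30 °C; 1 = growth at the plate median or of vehicle wells; lower values mean less growth of the strain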
Settings: S. cerevisiae deletion strains, growth OD

Measured: normalized growth

O=c1oc2ccccc2cc1O
inactive: locus YAL021C, strain ccr4, active compounds read low 0.986 | locus YAL026C, strain drs2, active compounds read low 0.975 | locus YAL030W, strain snc1, active compounds read low 0.993 | locus YBL061C, strain skt5, active compounds read low 0.993 | locus YBR009C, strain hhf1, active compounds read low 1 | locus YBR021W, strain FUR4, active compounds read low 1.03 | locus YBR023C, strain chs3, active compounds read low 0.993 | locus YBR171W, strain sec66, active compounds read low 0.977 | locus YBR229C, strain ROT2, active compounds read low 1.03 | locus YBR231C, strain swc5, active compounds read low 1.01 | locus YBR279W, strain paf1, active compounds read low 0.994 | locus YCL011C, strain gbp2, active compounds read low 1.01 | locus YCL016C, strain dcc1, active compounds read low 0.999 | locus YCL029C, strain bik1, active compounds read low 1.02 | locus YCL061C, strain MRC1, active compounds read low 0.991 | locus YCL069W, strain vba3, active compounds read low 0.968 | locus YCR088W, strain abp1, active compounds read low 0.986 | locus YDL005C, strain med2, active compounds read low 0.986 | locus YDL035C, strain GPR1, active compounds read low 1.06 | locus YDL040C, strain nat1, active compounds read low 0.994 | locus YDL074C, strain BRE1, active compounds read low 1.13 | locus YDL101C, strain DUN1, active compounds read low 1.01 | locus YDL134C, strain PPH21, active compounds read low 1.07 | locus YDL185W, strain tfp1, active compounds read low 0.998 | locus YDL192W, strain arf1, active compounds read low 1.03 | locus YDR001C, strain nth1, active compounds read low 0.984 | locus YDR069C, strain doa4, active compounds read low 0.991 | locus YDR101C, strain arx1, active compounds read low 0.991 | locus YDR137W, strain rgp1, active compounds read low 0.969 | locus YDR159W, strain sac3, active compounds read low 1.03 | locus YDR162C, strain NBP2, active compounds read low 1.04 | locus YDR195W, strain ref2 1.01 | locus YDR297W, strain sur2, active compounds read low 0.989 | locus YDR318W, strain mcm21, active compounds read low 0.995 | locus YDR334W, strain swr1, active compounds read low 0.96 | locus YDR335W, strain msn5, active compounds read low 1 | locus YDR388W, active compounds read low 0.992 | locus YDR392W, strain spt3, active compounds read low 0.983 | locus YDR502C, strain sam2, active compounds read low 0.986 | locus YEL003W, strain gim4, active compounds read low 0.993 | locus YEL037C, strain rad23, active compounds read low 0.979 | locus YEL061C, strain CIN8 (second series), active compounds read low 0.976 | locus YER015W, strain faa2, active compounds read low 1.01 | locus YER016W, strain bim1, active compounds read low 1 | locus YER110C, active compounds read low 0.974 | locus YER111C, strain swi4, active compounds read low 0.988 | locus YER155C, strain BEM2 (second series), active compounds read low 0.989 | locus YER155C, strain BEM2, active compounds read low 1.02 | locus YER167W, strain BCK2, active compounds read low 1.03 | locus YFR010W, strain ubp6, active compounds read low 0.963 | locus YGL078C, strain dbp3, active compounds read low 0.953 | locus YGL086W, strain mad1, active compounds read low 0.994 | locus YGL167C, strain pmr1, active compounds read low 0.99 | locus YGL173C, strain kem1, active compounds read low 0.996 | locus YGL227W, strain vid30, active compounds read low 0.995 | locus YGL240W, strain doc1, active compounds read low 0.984 | locus YGL248W, strain PDE1, active compounds read low 1.04 | locus YGL253W, strain hxk2, active compounds read low 0.994 | locus YGR135W, strain pre9, active compounds read low 0.969 | locus YGR252W, strain gcn5, active compounds read low 0.924 | locus YHR013C, strain ard1, active compounds read low 1.04 | locus YHR027C, strain rpn1, active compounds read low 0.986 | locus YHR079C, strain IRE1 (second series), active compounds read low 0.986 | locus YHR094C, strain hxt1, active compounds read low 0.989 | locus YHR129C, strain ARP1, active compounds read low 1.06 | locus YHR142W, strain chs7, active compounds read low 0.974 | locus YHR200W, strain rpn10, active compounds read low 0.983 | locus YIL066C, strain RNR3, active compounds read low 1.04 | locus YIL073C, strain SPO22, active compounds read low 1.08 | locus YIL125W, strain kgd1, active compounds read low 1 | locus YIR030C, strain dcg1, active compounds read low 1 | locus YJL092W, strain hpr5, active compounds read low 0.987 | locus YJL095W, strain BCK1 (second series), active compounds read low 0.982 | locus YJL095W, strain BCK1, active compounds read low 1.11 | locus YJL115W, strain asf1, active compounds read low 0.98 | locus YJL129C, strain trk1, active compounds read low 0.989 | locus YJL134W, strain LCB3, active compounds read low 1.02 | locus YJL154C, strain vps35, active compounds read low 0.987 | locus YJL164C, strain tpk1, active compounds read low 0.99 | locus YJL166W, strain qcr8, active compounds read low 0.992 | locus YJL168C, strain set2, active compounds read low 0.989 | locus YJL187C, strain SWE1 (second series), active compounds read low 1.03 | locus YJL187C, strain SWE1, active compounds read low 0.996 | locus YKL009W, strain mrt4, active compounds read low 0.937 | locus YKL068W, active compounds read low 0.978 | locus YKL085W, strain MDH1 (second series), active compounds read low 0.99 | locus YKL085W, strain MDH1, active compounds read low 0.99 | locus YKL160W, strain elf1, active compounds read low 1.01 | locus YKL190W, strain CNB1, active compounds read low 1.04 | locus YKR001C, strain vps1, active compounds read low 1.02 | locus YKR026C, strain gcn3, active compounds read low 0.988 | locus YKR091W, strain srl3, active compounds read low 0.994 | locus YLL001W, strain dnm1, active compounds read low 0.985 | locus YLL026W, active compounds read low 1 | locus YLL041C, strain sdh2, active compounds read low 1.01 | locus YLR027C, strain aat2, active compounds read low 1.01 | locus YLR039C, strain RIC1, active compounds read low 1.16 | locus YLR058C, strain SHM2, active compounds read low 1.04 | locus YLR102C, strain apc9, active compounds read low 1.01 | locus YLR221C, strain rsa3, active compounds read low 1 | locus YLR258W, strain gsy2, active compounds read low 0.987 | locus YLR262C, strain YPT6 (second series), active compounds read low 0.898 | locus YLR262C, strain YPT6, active compounds read low 1.07 | locus YLR268W, strain sec22, active compounds read low 0.997 | locus YLR320W, strain mms22, active compounds read low 1 | locus YLR342W, strain FKS1 (second series), active compounds read low 1.04 | locus YLR342W, strain FKS1, active compounds read low 0.985 | locus YLR357W, strain rsc2, active compounds read low 1 | locus YLR370C, strain arc18, active compounds read low 0.983 | locus YLR371W, strain rom2, active compounds read low 1.02 | locus YLR384C, strain iki3, active compounds read low 1 | locus YLR418C, strain cdc73, active compounds read low 1.11 | locus YML016C, strain PPZ1, active compounds read low 1.03 | locus YML032C, strain rad52, active compounds read low 0.995 | locus YML120C, strain ndi1, active compounds read low 0.981 | locus YML124C, strain tub3, active compounds read low 1.01 | locus YMR058W, strain fet3, active compounds read low 0.984 | locus YMR078C, strain ctf18, active compounds read low 0.985 | locus YMR125W, strain sto1, active compounds read low 0.972 | locus YMR129W, active compounds read low 1 | locus YMR205C, strain PFK2, active compounds read low 1.01 | locus YMR223W, strain ubp8, active compounds read low 1 | locus YMR231W, strain pep5, active compounds read low 0.977 | locus YMR307W, strain GAS1, active compounds read low 1.3 | locus YNL067W, strain RPL9B, active compounds read low 1.03 | locus YNL071W, strain lat1, active compounds read low 0.978 | locus YNL128W, strain TEP1, active compounds read low 1.03 | locus YNL209W, strain ssb2, active compounds read low 0.998 | locus YNL233W, strain BNI4, active compounds read low 1.08 | locus YNL248C, strain rpa49, active compounds read low 0.958 | locus YNL250W, strain rad50, active compounds read low 1.01 | locus YNL271C, strain bni1, active compounds read low 0.987 | locus YNL298W, strain CLA4, active compounds read low 0.993 | locus YNL307C, strain MCK1, active compounds read low 1 | locus YNL322C, strain KRE1 (second series), active compounds read low 0.989 | locus YNR049C, strain mso1, active compounds read low 0.998 | locus YNR052C, strain pop2, active compounds read low 0.948 | locus YOL012C, strain htz1 1.2 | locus YOL147C, strain pex11, active compounds read low 1 | locus YOR001W, strain rrp6, active compounds read low 0.985 | locus YOR061W, strain CKA2, active compounds read low 1.02 | locus YOR069W, strain VPS5, active compounds read low 1.02 | locus YOR070C, strain gyp1, active compounds read low 0.997 | locus YOR080W, strain dia2, active compounds read low 0.984 | locus YOR083W, strain WHI5, active compounds read low 0.986 | locus YOR106W, strain vam3, active compounds read low 0.946 | locus YOR136W, strain idh2, active compounds read low 0.985 | locus YOR144C, strain elg1, active compounds read low 0.996 | locus YOR184W, strain ser1, active compounds read low 0.98 | locus YOR265W, strain rbl2, active compounds read low 0.992 | locus YOR270C, strain vph1, active compounds read low 0.87 | locus YOR290C, strain snf2, active compounds read low 0.984 | locus YOR316C, strain cot1, active compounds read low 0.991 | locus YPL051W, strain arl3, active compounds read low 0.997 | locus YPL055C, strain LGE1, active compounds read low 1.13 | locus YPL078C, strain atp4, active compounds read low 0.966 | locus YPL106C, strain sse1, active compounds read low 0.988 | locus YPL240C, strain hsp82, active compounds read low 0.997 | locus YPL241C, strain CIN2, active compounds read low 1.04 | locus YPR119W, strain clb2, active compounds read low 1.01 | locus YPR141C, strain kar3, active compounds read low 1 | locus YPR163C, strain tif3, active compounds read low 1 | locus YPR167C, strain met16, active compounds read low 0.993 | strain wtn01, active compounds read low 0.984
